Screens as filed in PubChem.
An excerpt weighted towards active compounds, which were near 7.5% of everything screened.
ELG1 DNA repair = qHTS screen for small molecules that inhibit ELG1-dependent DNA repair in human embryonic kidney (HEK293T) cells expressing luciferase-tagged ELG1; HEK293T ELG1-luciferase reporter, luminescence, 16 h; DNA damage induced by 5-fluorouridine; Potency, µM (titrated, usually from 46.1 µM), inactives show at the top dose activity change, negative = inhibition, usual class: inhibitors; 2.3% of 330,000 active; AID 504467, 2011; note: potency is the fitted concentration of half-maximal effect; nearly all actives have a fitted effect of over 55% in size
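In this reporter screen, reduction of luminescence relative to DMSO vehicle indicated activity. Compounds and 5-fluorouridine were added together to 2,000 cells per well, incubated for 16 hr at 37 °C, then developed with ONE-Glo.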
B2AR arrestin = qHTS assay of beta-arrestin-biased ligands of beta2-adrenergic receptor | Beta-2 adrenergic receptor (Homo sapiens), P07550 | beta-arrestin recruitment to beta2AR, cell-based reporter | Potency, µM (highest dose often 46.1 µM), inactives show at the top dose activation, hits mostly activators | 0.02% of 330,000 active | AID 492947, 2010;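 note: potency is the fitted concentration of half-maximal effect; 0% = DMSO controls and full agonism = EC100 isoproterenol or metaproterenol; nearly all actives have a fitted effect of over 65% in size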
Target sequence (P07550 whole entry, looked up): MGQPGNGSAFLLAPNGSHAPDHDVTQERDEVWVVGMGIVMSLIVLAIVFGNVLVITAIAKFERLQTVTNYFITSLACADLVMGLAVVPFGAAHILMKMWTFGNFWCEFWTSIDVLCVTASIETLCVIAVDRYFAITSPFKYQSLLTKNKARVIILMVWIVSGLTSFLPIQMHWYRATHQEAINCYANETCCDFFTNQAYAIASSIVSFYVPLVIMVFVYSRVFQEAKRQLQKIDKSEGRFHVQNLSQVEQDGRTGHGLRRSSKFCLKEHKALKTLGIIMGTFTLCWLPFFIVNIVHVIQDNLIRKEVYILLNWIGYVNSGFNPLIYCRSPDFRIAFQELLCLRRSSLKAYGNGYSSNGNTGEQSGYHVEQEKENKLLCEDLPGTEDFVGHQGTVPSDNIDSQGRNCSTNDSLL
TSHR antag = Antagonists of the Thyroid Stimulating Hormone Receptor: HTS campaign; TSHR-expressing cells, TSH-stimulated cAMP HTRF, 2 h; active compounds read low; 0.2% of 330,000 active; activity change, negative = inhibition, % at 11.5 µM; AID 504810, 2011; Thyrotropin receptor (Homo sapiens), P16473;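 active = activity change below a set negative limit, meaning inhibition stronger than a set level, cut at about -70% in these data; inconclusive = activity change between two set negative limits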
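Freshly harvested TSHR cells receive pin-tooled compound, then EC80 TSH at 4nM final. After 2 hours at 37 deg C, antibody in lysis buffer and cAMP-d2 are added; 30 minutes at ambient temperature precede the HTRF read.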
RORgamma inh = qHTS for inhibitors of ROR gamma transcriptional activity. Potency, µM (doses to about 53.6 µM), without a hit: top-dose activity change, negative = inhibition, most hits filed as inhibitors. Nuclear receptor ROR-gamma (Mus musculus), P51450. Drosophila S2 Gal4-RORgamma UAS-luciferase reporter, 20 h. 5.4% of 310,000 active; note: potency is the fitted concentration of half-maximal effect; nearly all actives have a fitted effect of over 60% in size
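Using a luciferase readout, inhibitors were identified by reduced reporter activity in Drosophila cells coexpressing a copper-inducible Gal4–ROR gamma fusion and UAS-driven Photinus luciferase, incubated 20 hr after 700 uM copper sulfate.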
Gal4-VP16 FLuc = VP16 counterscreen qHTS for inhibitors of ROR gamma transcriptional activity. Drosophila S2 Gal4-VP16 UAS-luciferase, luminescence, 20 h. Potency, µM (series often up to 53.6 µM), without a hit: top-dose activity, negative = inhibition, actives largely listed as inhibitors. 3.5% of 310,000 active. AID 2546, 2010;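 note: Gal4-VP16 expression switched on by copper sulfate through the metallothionein promoter; potency is the fitted concentration of half-maximal effect; nearly all actives have a fitted effect of over 50% in size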
An asterisk follows results filed as active; ! = not confirmed by another sample; [ ] = dose if it differs, or a comment. Unless noted, calls come from the whole dose curve; as a rule, active = well fitted curve in the direction sought with a large enough effect; inconclusive = small, poorly fitted or top-dose-only effect, or another doubt; inactive = no such curve, though single readings can be large; an effect the other way counts as inactive or inconclusive. Unless noted, % is set by controls: 0 for no effect and ±100 for the full control effect.

How did CCN(CC)CCCn1c(-c2ccccc2)nc2c(NCc3ccccc3)nc(C)nc21 do in these assays?
RORgamma inh: -4%; Gal4-VP16 FLuc: -1%

How did c1ccc2[nH]c(-c3ccnc4ccccc34)nc2c1 do in these assays?
ELG1 DNA repair: inconclusive; B2AR arrestin: 0%; TSHR antag: -8; RORgamma inh: 16%; Gal4-VP16 FLuc: 15%

What do the screens show for `c1ccc2[nH]c(CSc3nc4ccccc4o3)nc2c1`?
ELG1 DNA repair: inconclusive; B2AR arrestin: -1%; TSHR antag: -2; RORgamma inh: 2µM*; Gal4-VP16 FLuc: inconclusive

What do the screens show for `CNc1nc(C)nc(-n2nc(C)cc2C)n1`?
ELG1 DNA repair: inconclusive; B2AR arrestin: 0%; TSHR antag: -7; RORgamma inh: 6.3µM*; Gal4-VP16 FLuc: inconclusive

What do the screens show for `COc1ccc(-c2c(C)nn3c(N4CCOCC4)cc(C)nc23)cc1OC`?
ELG1 DNA repair: 16µM*; B2AR arrestin: 0%; TSHR antag: -5; RORgamma inh: -10%; Gal4-VP16 FLuc: -5%

What do the screens show for `CCOc1cc(NC(=S)NCC(C)C)c(OCC)cc1NC(=O)c1cccs1`?
ELG1 DNA repair: 0%; B2AR arrestin: 0%; TSHR antag: -1; RORgamma inh: 4µM*; Gal4-VP16 FLuc: 8.9µM*

What do the screens show for `CC(OC(=O)c1cccc(-n2cnnn2)c1)C(=O)NC1(C#N)CCCCC1` (centres undefined)?
ELG1 DNA repair: 8%; B2AR arrestin: 0%; TSHR antag: -8

How did CC1(c2ccccc2)NC(=O)N(CC#N)C1=O (centres undefined) do in these assays?
ELG1 DNA repair: 3%; B2AR arrestin: 0%; TSHR antag: 1; RORgamma inh: 5%; Gal4-VP16 FLuc: 4%

What do the screens show for `CCOC(=O)C1CCN(C(=O)C2CCN(S(=O)(=O)c3cc(Cl)ccc3OCC)CC2)CC1`?
ELG1 DNA repair: -19%; B2AR arrestin: 0%; TSHR antag: -2

How did Cc1[nH]n(-c2ccccc2)c(=O)c1N=Nc1ccccc1O do in these assays?
ELG1 DNA repair: inconclusive; B2AR arrestin: 0%; TSHR antag: -16; RORgamma inh: 2µM*; Gal4-VP16 FLuc: 4.5µM*

How did CC(C)CNC(=S)NC1CCCC1 do in these assays?
ELG1 DNA repair: -1%; B2AR arrestin: 0%; TSHR antag: 2; RORgamma inh: 10µM*; Gal4-VP16 FLuc: inconclusive

How did Cn1nnnc1SCC1=C(C(=O)O)N2C(=O)C(NC(=O)C3CC3c3ccccc3)C2SC1 (centres undefined) do in these assays?
ELG1 DNA repair: -12%; B2AR arrestin: 0%; TSHR antag: -105*; RORgamma inh: 6%; Gal4-VP16 FLuc: -14%

How did O=C(NC(=S)NCC1CCCO1)c1ccc([N+](=O)[O-])cc1 (centres undefined) do in these assays?
ELG1 DNA repair: 26%; B2AR arrestin: 1%; TSHR antag: 11; RORgamma inh: 13µM*; Gal4-VP16 FLuc: -93%

What do the screens show for `O=C(Nc1nc2ccccc2[nH]1)c1ccc(Br)o1`?
ELG1 DNA repair: inconclusive; B2AR arrestin: 0%; TSHR antag: 0; RORgamma inh: 7.1µM*; Gal4-VP16 FLuc: inconclusive

How did CN(C)CCCN(C(=O)c1ccc(S(=O)(=O)N2CCOCC2)cc1)c1nc2ccc(F)cc2s1 do in these assays?
ELG1 DNA repair: inconclusive; B2AR arrestin: -2%; TSHR antag: 29; RORgamma inh: 3%; Gal4-VP16 FLuc: -5%

Results for Cc1ccccc1NC(=O)c1ccc2c(c1)C(=O)N(CC(C)C)C2=O ?
ELG1 DNA repair: -11%; B2AR arrestin: -1%; TSHR antag: -1; RORgamma inh: 7%; Gal4-VP16 FLuc: -12%

What do the screens show for `COCCC(=O)N1CCCC(C(=O)c2ccc(Oc3ccccc3)cc2)C1` (centres undefined)?
ELG1 DNA repair: -17%; B2AR arrestin: -1%; TSHR antag: -12; RORgamma inh: 45%; Gal4-VP16 FLuc: -10%

How did Cc1ccc(C)c(NC(=S)NC(NC(=O)OCc2ccccc2)C(Cl)(Cl)Cl)c1 (centres undefined) do in these assays?
ELG1 DNA repair: 0%; B2AR arrestin: 0%; TSHR antag: 5; RORgamma inh: 14µM*; Gal4-VP16 FLuc: inconclusive

What do the screens show for `COc1ccc(Cc2nnc(NC(=O)c3c(-c4ccccc4)noc3C)s2)cc1`?
ELG1 DNA repair: -12%; B2AR arrestin: -1%; TSHR antag: -20; RORgamma inh: 16µM*; Gal4-VP16 FLuc: inconclusive

How did CN(Cc1c(C(=O)N/N=C/c2cccc(O)c2)nnn1-c1nonc1N)c1ccccc1 do in these assays?
ELG1 DNA repair: -29%; B2AR arrestin: 1%; TSHR antag: 5; RORgamma inh: 11%; Gal4-VP16 FLuc: 6%

How did CCC(C)Sc1cccc(-c2nc3ccc(C)cn3c2NCc2ccccc2)c1 (centres undefined) do in these assays?
ELG1 DNA repair: inconclusive; B2AR arrestin: -2%; TSHR antag: -79*

How did COc1cc([N+](=O)[O-])ccc1NC(=O)NCc1cccnc1 do in these assays?
ELG1 DNA repair: -11%; B2AR arrestin: 0%; TSHR antag: -76*; RORgamma inh: 33%; Gal4-VP16 FLuc: -15%

What do the screens show for `CCCCCC(=O)Nc1cccc(C2=NOC3(C2)C[C@H](C(N)=O)N(C(=O)COc2ccc(Cl)cc2)C3)c1` (some centres undefined)?
ELG1 DNA repair: 7.3µM*; B2AR arrestin: -1%; TSHR antag: 12; RORgamma inh: inconclusive; Gal4-VP16 FLuc: -20%

How did CN(C)c1ccc(-c2c(C3C4C=CCCC4(C)C(=O)N3Cc3ccccc3)ccc3ccccc23)cc1 (centres undefined) do in these assays?
RORgamma inh: -1%; Gal4-VP16 FLuc: -1%

What do the screens show for `COc1ccc(-n2c(=S)[nH]c3cc(C(=O)Nc4ccc(F)cc4)ccc3c2=O)c(OC)c1`?
ELG1 DNA repair: inconclusive; B2AR arrestin: 0%; TSHR antag: -6; RORgamma inh: 10µM*; Gal4-VP16 FLuc: 18µM*

How did CC(=O)Nc1ccc(/C=N/Nc2nc3ccccc3s2)cc1 do in these assays?
ELG1 DNA repair: inconclusive; B2AR arrestin: -1%; TSHR antag: -5; RORgamma inh: -9%; Gal4-VP16 FLuc: 3%

Results for C=C1CC[C@H](O)C/C1=C/C=C1\CCC[C@]2(C)[C@@H]([C@H](C)CCCC(C)(C)O)CC[C@@H]12 ?
RORgamma inh: inconclusive; Gal4-VP16 FLuc: 11µM*!

What do the screens show for `Cc1cc(C)n(C(=O)c2c([N+](=O)[O-])c(C)nn2C)n1`?
ELG1 DNA repair: 10%; B2AR arrestin: 0%; TSHR antag: -5; RORgamma inh: 26%; Gal4-VP16 FLuc: -13%

What do the screens show for `Cc1ccc(OCC(=O)NCCc2nc3ccccc3[nH]2)c(C)c1`?
ELG1 DNA repair: 3%; B2AR arrestin: 0%; TSHR antag: -2; RORgamma inh: 1%; Gal4-VP16 FLuc: -6%

How did COc1ccccc1NC(=O)CSc1nc(=O)n2cc(C)ccc2n1 do in these assays?
ELG1 DNA repair: -12%; B2AR arrestin: 0%; TSHR antag: 4
